# Only some compounds are listed: those with a hit (about 8% of all), similar ones and a draw of the others.
# FMDV antiviral: blocks foot and mouth disease virus | Potency, µM (titrated, usually from 57.9 µM), for inactives: top-dose activity change, negative = inhibition, usual class: inhibitors | AID 1159524 | FMDV antiviral cell-based qHTS | hit rate 1.2% among 410,000; calls by dose curve; tested in HEK293T cells; further: read-out not given here; potency means the concentration at half of the fitted maximal effect; on the % scale 0 is the no-effect control and ±100 the full control effect; nearly all actives have a fitted effect of over 45% in size
# LASV entry inh: inhibitors of Lassa virus binding or cell entry; hit rate 1.2% among 300,000; Potency, µM (highest dose often 37.9 µM), without a hit: at the highest dose activity change, negative = inhibition, hits mostly inhibitors; AID 540256; Lassa virus pseudotype entry inhibition, cell reporter; calls by dose curve; tested in HEK293 cells; further: potency means the concentration at half of the fitted maximal effect; on the % scale 0 is the no-effect control and ±100 the full control effect; nearly all actives have a fitted effect of over 50% in size
# HCMV antiviral: human cytomegalovirus inhibition; HFF cells, HCMV-luciferase reporter, 72 h; hits give low values; activity change, negative = inhibition, % at 57.5 µM; hit rate 4.5% among 410,000; in the data active means activity change below about -60%; inconclusive means no clear call, values can overlap the other calls; inactive means above about -39%; further: on the % scale 0 is the no-effect control and ±100 the full control effect
#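 After 16 h attachment at 37C, HFF cells received test compound and HCMV-luciferase (1 PFU/cell); reporter luminescence read 72 h later, data normalized against buffer-only and known inhibitor Salinomycin.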
# MARV entry inh: Marburg virus entry inhibition; Marburg virus pseudotyped entry inhibition, cell reporter; Potency, µM (titrated, usually from 37.8 µM), inactives show at the top dose activity change, negative = inhibition, most hits filed as inhibitors; hit rate 1.8% among 300,000; AID 540276; calls by dose curve; tested in HEK293 cells; further: potency means the concentration at half of the fitted maximal effect; on the % scale 0 is the no-effect control and ±100 the full control effect
# SARS PLP yeast: inhibitors of SARS-CoV papain-like protease in yeast; S. cerevisiae expressing SARS-CoV PLpro, growth rescue; Potency, µM (doses to about 32.9 µM), for inactives: top-dose activity, positive = growth rescue, hits mostly activators; hit rate 0.19% among 330,000; AID 485353; calls by dose curve; further: potency means the concentration at half of the fitted maximal effect; 0% is about no effect; nearly all actives have a fitted effect of over 55% in size
# HCV inhibitor: HCV inhibition; Huh7.5.1 HCVcc-Cre infection, luciferase reporter, 44 h; Potency, µM (top dose mostly 41.8 µM), without a hit: top-dose activity change, negative = inhibition, most hits filed as inhibitors; hit rate 3.4% among 340,000; active means well fitted inhibition curve with a large enough effect; inconclusive means small, poorly fitted or top-dose-only effect, or another doubt; inactive means no such curve, though single readings can be large or run the other way; further: potency means the concentration at half of the fitted maximal effect; on the % scale 0 is the no-effect control and ±100 the full control effect
#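 HCVcc-Cre virus at an moi near 0.5 was added right after compound to cells cultured 4 h from seeding (1,000 cells/well). Luciferase activity was determined 44 h later, 15 min after substrate addition at RT.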
# * hit, by the source's call; ? = inconclusive; nt = no result given; [ ] = remark or other dose.
SMILES,FMDV antiviral,LASV entry inh,HCMV antiviral,MARV entry inh,SARS PLP yeast,HCV inhibitor
COc1ccccc1-c1nc(-c2ccccc2)nc(N2CCN(C)CC2)c1C#N,?,2%,-30,?,-1%,?
Fc1cccc(-c2cc3nc(-c4ccccc4)cc(N4CCC5(CC4)OCCO5)n3n2)c1,-27%,?,-8,?,-15%,-27%
O=C1/C(=C/C=C/c2ccco2)SC(=S)N1c1ccc(O)cc1,7%,nt,-3,nt,-8%,-7%
CC(C)CN1CCN(Cc2cnc(-c3ccc(Cl)cc3)nc2)CC1CCO (stereo not drawn),11%,nt,40,nt,0%,?
O=C(CSc1nc2ccsc2c(=O)n1Cc1ccccc1)NCc1ccco1,-1%,-26%,15,-5%,2%,8.9µM*
Cc1cc(-c2ccccc2)nc(SCC(=O)c2cccc([N+](=O)[O-])c2)n1,?,?,8,-24%,1%,13µM*
COCc1cc(N2CCOCC2)nc(-c2ccccc2)n1,-22%,9%,10,10µM*,1%,?
Cc1ccccc1NC(=O)Cn1c(=O)n(Cc2ccc3c(c2)OCO3)c(=O)c2ccccc21,-15%,-11%[46.1 µM],-61*,-19%[46.1 µM],nt,nt
Cc1cnccc1NC(=O)c1cccs1,-12%,3%,-62*,-1%,-2%,-26%
Cc1ccc(NCSc2ccc(Cl)cc2)cc1,28%,20%[46.1 µM],52,9%[46.1 µM],nt,10µM*
CNC(=O)c1ccc(NC(=O)c2nsc3ccccc23)cc1,-35%,8%[46.1 µM],163,?,nt,nt
COc1ccc(C(=O)Nc2cc(OC)ccc2OC)cc1,4%,3%,15,21%,-4%,11µM*
COc1ccc(NS(=O)(=O)c2ccc(C(=O)N3CCC(C)CC3)cc2)cc1,-14%,?,-66*,?,1%,?
COCCn1cnc2c(c1=O)c1nc3ccccc3nc1n2/N=C/c1cccc(OC)c1,28µM*,?,-30,?,-2%,4%
CCS(=O)(=O)c1ncc(Cl)c(C(=O)NCc2ccc(OC)cc2)n1,25µM*,?,-97*,nt,nt,nt
COc1ccc(NC(=O)CC2NCCNC2=O)c(OC)c1 (stereo not drawn),-5%,?,2,2%[46.1 µM],nt,nt
COc1ccc(-c2[nH]ncc2/C=C(/C#N)C(=O)NC2CCCCCC2)cc1,-8%,?,?,10µM*,2%,22µM*
CCOC(=O)c1c(C)[nH]c(C)c1C(=O)COC(=O)[C@@H](NC(=O)c1ccco1)C(C)C,-9%,26%,-9,7%,2%,20%
COc1ccc(-c2c3c(=O)n(C)c(=O)n(C)c3c3c(-c4ccccc4)nc4ccccc4n23)cc1,?,15%[46.1 µM],25,8%[46.1 µM],nt,nt
CC(C)CNc1nc(Br)cnc1N,nt,nt,39,nt,nt,nt
COC(=O)c1ccc(N=c2sc(C(=O)OC)cc(=O)n2C)cc1,32µM*,nt,21,nt,4%,11%
C=C1CCN(c2ccc(C(=O)NCCC)cc2[N+](=O)[O-])CC1,4%,nt,-1,nt,nt,10µM*
C=C(C)[C@@H]1CC2=C(OC)C(CC=C(C)C)(CC=C(C)C)C(=O)C(C(=O)c3ccccc3)=C2O1,nt,nt,nt,-15%[14.2 µM],nt,nt
N#CCCN(C(=O)COC(=O)c1cc(S(=O)(=O)N2CCOCC2)ccc1Cl)c1ccc(F)cc1,-20%,-18%,-71*,12%,-2%,-7%[8.37 µM]
CCOC(=O)c1cc2[nH]c3ccccc3c2[n+](-c2ccc([N+](=O)[O-])cc2)c1N,?,-9%,-91*,?,0%,11%
SMILES,FMDV antiviral,LASV entry inh,HCMV antiviral,MARV entry inh,SARS PLP yeast,HCV inhibitor
COc1cc2c(cc1OC)C(C(C(=O)N(CCc1ccc(OC)c(OC)c1OC)CCc1ccc(OC)c(OC)c1OC)c1ccccc1)=NCC2 (stereo not drawn),-22%,nt,nt,nt,nt,nt
Cc1ccc(-c2n[nH]c3c2C(c2cccs2)N(c2ccc(Cl)cc2)C3=O)cc1 (stereo not drawn),?,?,-105*,?,nt,nt
CC(C)(C)C(=O)Nc1nnc(SCC(=O)NCc2cccs2)s1,-3%,?,35,4%,1%,-3%
Cc1ccc2nsnc2c1S(=O)(=O)N1CCN(C)CC1,-23%,6%[46.1 µM],5,-9%[46.1 µM],-1%,4%
COc1cc(NC(=O)c2ccc(Br)o2)ccc1NC(=O)c1ccccc1Cl,0%,?,nt,-10%,-22%,10µM*
Cc1ccc2c(c1)N(C)/C(=C/c1cccc[n+]1C)S2,-22%,?,-98*,?,-3%,?
S=C(Nc1cccc(Cl)c1Cl)NC1CCN(Cc2ccccc2)CC1,-6%,?,-66*,?,-4%,?
CC(C(=O)O)N1C(=O)c2ccccc2C1=O (stereo not drawn),-10%,0%,-99*,1%,-7%,6%
COc1ccc(-c2nc3c4c(ncn3n2)-c2ccccc2CC42CCCC2)cc1,32µM*,0%,-10,10%,-24%,?
COc1ccccc1C(=O)N1CCN(c2nc3cc(C)cc(C)c3cc2C#N)CC1,0%,nt,-19,nt,nt,nt
COc1ccc(CNC(=O)CCn2c(=O)c3cccn3c3ccc(F)cc32)cc1OC,-8%,?,-27,nt,nt,nt
COc1ccc(C2CC(c3cccs3)=NN2C(=O)CCl)cc1OC (stereo not drawn),?,?,-97*,?,-5%,?
Cc1cc(-n2c(C)c3c(C)nnc(C)c3c2C)ccc1N,-18%,7%,-62*,17%[14.2 µM],-1%,-76%
CN1/C(=C/c2cccc[n+]2C)Sc2ccccc21,?,nt,-97*,nt,-2%,?
CC1(c2ccc(Cl)cc2)CC(C)(C)N(C(=O)c2ccccc2)c2ccccc21 (stereo not drawn),?,2%[46.1 µM],-83*,18%[46.1 µM],nt,nt
CN(N=Cc1ccccc1O)c1ccc2ccccc2n1,0%,nt,51,nt,nt,nt
O=C(/C=C\c1ccco1)Oc1cccc2cccnc12,9%,27%,12,?,2%,?
Cc1ccc(S(=O)(=O)N2CCCc3cc(NS(=O)(=O)c4ccc(F)cc4)ccc32)cc1,-25%,?,?,nt,nt,nt
O=C1NC(c2ccc(Cl)cc2)Nc2ccccc21 (stereo not drawn),12%,?,-30,-19%[14.2 µM],0%,13%
COc1ccc(CCNC(=O)CCCCn2c(=O)c3ccccc3n(Cc3cc(C)ccc3C)c2=O)cc1OC,1%,8%[46.1 µM],14,-26%[46.1 µM],nt,nt

# From PubChem
